In all, about 53,000 sequences went through this assay and about 3,700 (7%) were called active. This excerpt belongs to a sample that is enriched for actives. A number with no mark means an inactive call.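 How the source made its calls: active means gene knockdowns whose robust z-score for IL-1 alpha signal is at least 2 or at most -2, so actives lie on both sides; inactive means the rest.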

For 108 sequences, z-score results are on record in PubChem BioAssay AID1508600 (Functional Genomics Laboratory (NCATS/FGL), 2020).

This assay can be described thus: Components of the Cytosolic LPS Sensing Pathway: Gene Identification via Genome-wide siRNA Screen.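 Further: robust z of the log signal after scaling to non-targeting control siRNA wells of the plate.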 To be noted: RAW264.7 macrophages, IL-1a HTRF, actives lie on both sides, screened at 100 nM (by protocol), cells primed 5 h with Pam3CSK4 first. Summed up: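 Three distinct siRNAs per gene were tested singly at 100 nM in RAW264.7 macrophages. Following Pam3CSK4 priming and 24 hour LipidA transfection, IL-1a secretion was read by HTRF.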
(Time-resolved FRET reads energy transfer from a long-lived donor to a nearby acceptor.)
For GGUAUAUCGCCUAAUCACUTT against Chd6, the z-score was -0.885.
Next, GGUUUGAAUCAAAUUGUACTT against Hyou1: -1.12; CCGAGCAAAAUCUCAAAUUTT against Mdh1: 1.89; GGGCAGUAAGACCUUCAUGTT against Dhcr24: 0.685.
As for GGAGCAUGUAGAGGUUUACTT against Txnrd2, the figure is 2.44 (active); as for GGUACUAAAGAAAUAUCCCTT against Sirt7, 0.736; as for GGGUAGGCAAAGUUUUCAATT against 1700029M20Rik, 4.63 (active).
As for CCUCGAGUUCGGAAACAGATT against Chd8, the figure is -1.06.
As for CGCCGGAAGUUCUACCACUTT against Tmem205, the z-score is 0.223.
Next, UGCGAGCUCACUGAUGUACTT against Adam34l: -1.69; GGACUUGACCCUGUCUUUGTT against Ostm1: 0.871.
Next, GGCGUGUGCAAGAAAAUCGTT against Cacng3: 2.53 (active); GGCUGACUGGACAAUAAAGTT against Krt85: -1.28; GGAAUUCAAUCAGUUUGCUTT against Dysf: 1.06.
As for GGUAGUGGACAGUUUUGACTT against Mrpl55, the figure is 0.675; as for GCUUGGUGGGUUUGUUGAUTT against Slc28a1, -0.113.
For the sequence GGAACCAGAGGACAAAGACTT against Ccdc96, the z-score was -2.43 (active).
Next, GGUUAUCUUGAAUAAAGCUTT against Zfp346: -0.303.
As for “GGGACUGGAUUUCUGUAUUTT against Derl1”, the figure is -0.694; as for GGUAGCCAUAUCUAACAGCTT against Scd1, -2.02 (active).
As for CCAUAUAUUAUGGACCUUATT against Hepacam2, the figure is -0.576; as for GCUACUCGCGUUUAAUUUUTT against Slc9a9, -0.238.
For CCUGGUAACCUGCUAAAAGTT against Gm5124, the z-score is 1.24.
Next, GGAAUUUUUAGGAAUGGUGTT against Slc35f2: -1.38.
On to UUGUUAUAGCACUUCCAAATT against Vwa3b, for which the z-score was 2.12 (active).
Consider GGAUGAACCAAGCUACUGCTT against Gba2, for which the z-score was -0.541.
As for GCUGGAUGGAGGCAAAGCATT against C1ql1, the figure is -1.38; as for GGUGGUACUUACUCAAAAUTT against Fgg, 1.05.
As for GGAUGAGCAAGAAAUCCCUTT against Ccdc137, the z-score was -0.873.
As for GGAGAAGGAGCAGAUUAAATT against Krt8, the figure is 2.07 (active).
As for GGUCAAUGUGAUUGAGGAUTT against Acap1, the figure is 0.869.
As for GGGAUCUGGAUUUAAUUUGTT against Arf5, the figure is 0.523.
Turning to GGAACAUGGCACUUUCGUGTT against Pcdh10, the z-score is 0.905.
As for CCUGCAUGCCUAUGUGCGUTT against Ace, the z-score was 2.89 (active).
As for CCAAUAACUACUCAUACCCTT against Ints1, the figure is 0.105; as for GGUCCUUGCAUUUCAUCAATT against A630005I04Rik, 1.6; as for CCUAAGAUGAUCGUAGGCUTT against Olfr1221, -0.643.
Next, GGAUCAUCAACCAUCUAAUTT against Srsf7: -1.11.
Next, GGAGAAACGAAAAGACUCUTT against Brpf1: -2.25 (active); GGGAUGCUUUUGGCCCAAATT against Rita1: 0.901.
As for GCAUUCGAAAUGAAGAUAATT against Dnajb1, the z-score was -1.75.
As for GGGAGCGGAGCAAACAUAATT against Olfr1370, the figure is 0.675; as for GGCUGGAAUCACUGAUAUUTT against Hddc3, 0.527; as for GCUACGUUUACUGACCACATT against Bcat1, 1.55.
As for GGUCAAGUCAGUAACUGCATT against Olfr10, the figure is 0.747; as for GGAACUGACUCUUGAAAAUTT against Cd14, 0.367.
Next, GCCCAUGACCAGUUCAAGUTT against Actn4: 0.63; GGUCAUACAUGUGAAGACATT against Tsr2: 2.01 (active).
Regarding GGAGCUGAAUCAUUAUCUGTT against Rabep1, the z-score is -0.0512.
Next, GCUGAUGGAGAGUUAUUUGTT against Rcbtb1: 0.675; GCAGACAGUAAAUUGGUAATT against Mab21l3: 0.915.
Consider GCUUCAUCCUAGCGGUUUGTT against Dad1, for which the z-score was -0.899.
As for CGUCAAUGAAUUCGACUCUTT against Pnlip, the figure is 0.348; as for GGUUGUCUUCAACACCAAATT against Lgals7, -0.147.
As for GCCAGCUAAAGAAGUCUAUTT against Gpr17, the figure is 2.81 (active); as for GGCCAGCAGACUAUUUAUUTT against Derl1, 0.304; as for GGCCUAUCAGAUAAAGAAGTT against Vps37b, -1.04.
For GGAUGAGAAAUACUUUCGGTT against C8a, the z-score was 0.126.
As to CCAAGACUGUGACAAGUUUTT against Ctsz, the z-score is -0.557.
As for GGCCCUGUGUCAAAUCAGUTT against Zfand6, the z-score was 2.1 (active).
Next, GAUGGAUCGAACUCUGCACTT against Stard10: -0.957.
As for GGCUCACGCUCGUUACCUATT against Nwd1, the figure is -1.86.
Next, CCCAAGAUCUAAGAGUAUUTT against Rin3: -1.18.
For the sequence GCAGAGCGGGAUUUCAUUCTT against Sh3glb2, the z-score was -1.23.
For GCGAGCUAAUGUCACAUUCTT against Il17ra, the z-score is 3.74 (active).
As for GGAGAUUCACUUUCUAUCUTT against B3gnt9, the figure is 0.656; as for CGGUCUUCCCGUGGUUCAATT against Gm5114, -0.992; as for GGGCUGUUUGUAGCAGAUUTT against Olfr1279, -1.12.
As for GGUAAAUCAAAUCACUGCCTT against Slamf1, the figure is 0.316; as for GGGACUCUAAAAACAAUGATT against Zkscan14, 2.67 (active); as for CCCAAAGCUAUCAUAUCAATT against Aff4, 0.508.
Next, GGAGAUUUACUCACAGUUCTT against Kcnip4: 1.26; CCCUUAAUAAAGAAGGGACTT against Atg9a: 0.961; GGGAGUUACUAACCACUUCTT against Gja3: -2.05 (active).
As to GGAAUGGAUCCUGAUGAUATT against Spcs2, the z-score is -0.877.
Next, GGUAUUAUGAGACAGGAAGTT against Pax5: -1.61; GGUUGCUAUUAUUAUUGGATT against Fnbp4: 0.678.
Next, GGUAAGGACUAUUUGAAUUTT against Lpar1: -0.429; GGGAAAAUAUCAGCUCAAUTT against D930048N14Rik: -2.63 (active).
Next, GGACCAAGUGGAGAAAGAATT against Nkx6-1: -0.622; GGGAGAUGUCUUACACAUGTT against Fkbp2: 1.12; GGUACCUUAAACUCAUGAATT against Ifnb1: 0.773.
For the sequence GGUUAAUCUGAGAAUUCUATT against Kcnk1, the z-score is 0.717.
Next, GGCUUUUUAGGAAACUAUATT against Olfr361: 2.12 (active).
In the case of CCAGAUAAGCCUCAUCAAUTT against Scn5a, the z-score is -0.163.
As for GCCUUCUUAACUUCAUCACTT against Taar5, the figure is 1.16; as for GGAAGAACCACCACAAACUTT against Cstdc2, -0.0281; as for GGCGGAGUAGACUUCAUAUTT against Olfr593, 0.363.
Take GGCCACAAUGGAUCAGAUGTT against Gldn: the z-score was 1.53.
Next, GCCCAAUCAAAAAAUGGUGTT against Zyx: -0.0505; CCAAGCGAAUGCUGGACAUTT against Cox4i1: 3.44 (active); GGCCAUCUUGAAUUUUUUATT against 2410002F23Rik: 0.0652.
Next, GGAAGAUCUGAAGUCAAUCTT against Mvk: -1.08; CCUACCAUACCAUGAGCAGTT against Pou4f3: 1.52; GGGAGGGAAUAGUCAAAAATT against Timm17b: 0.909.
Next, GGUAGAUGAUGAAAAACAATT against Erich3: -2.02 (active); GGCAACAGUAUUUAUGAAUTT against Sim2: -0.45.
For the sequence CCGUCCGAUGAAAAACAGGTT against Prm1, the z-score was -0.128.
As for GCCAAUGAAAACCUUUUGCTT against Parp9, the figure is -0.736; as for CCACUAAUUACAGUAACAUTT against Akr1c20, -1.11; as for GGACUAGUCCUAAGAAGAGTT against Rbmxl2, -1.27.
Next, GCACCUAGUUAAUGCUGCCTT against C2cd2: -2.15 (active); GCUUGUGUCACCUACGGAATT against Mterf2: 0.944; GCCAUUAUAUAGUCCUACCTT against Klf1: 0.719.
Turning to GGCAGAAUCAGUUGAAAUUTT against Terf2ip, the z-score was 0.917.
For GCUCUUGGGAUGGACGAUATT against Hmgcs1, the z-score was 4.73 (active).
In the case of GCUCCUACUGUCCAGCAAUTT against Dusp18, the z-score is -0.642.
Next, GGUUUGGCAAACAUUUCAUTT against Akr1c20: 2.02 (active).
